# Experimental data from PubChem BioAssay (NCATS).
# Records with an inconclusive call do not appear. Entries that show only a call come without a potency. Calls of active or inactive are those of the source. Calls come from the whole dose curve; as a rule, active = well fitted inhibition curve with a large enough effect; inconclusive = small, poorly fitted or top-dose-only effect; inactive = flat fitted curve, though single readings scatter.
# Test system: DFO2036
# Assay: qHTS profiling for inhibitors of Plasmodium falciparum proliferation (AID 504749); note: nearly all actives have a fitted effect of over 60% in size
# Conditions: P. falciparum in erythrocytes, SYBR Green DNA, 72 h; series mostly up to 28.7 µM
# Text: NIH National Institute of Allergy and Infectious Diseases [NIAID] NIH Chemical Genomics Center [NCGC] MLPCN Grant: None Assay Provider: Xinzhuan Su, NIAID NCGC Assay Overview: Plasmodium falciparum is a virulent malarial parasite that kills 1-2 million people worldwide each year. Transmitted by mosquitoes, the sporozoite form of the parasite enters the blood stream to infect hepatocytes, where they become merozoites that infect red blood cells (erythrocytes). Within erythrocytes, merozoites begin a […] cycle of growth and division, after which the parasite is released to infect new red blood cells. Gametocytes, which form within erythrocytes as well, circulate in the bloodstream and are ingested by the mosquito, thereby completing the life cycle. To profile malarial isolates for differential chemical responses and to identify inhibitors of malarial growth, an assay that measures P. falciparum growth and replication within erythrocytes was employed. This assay uses a DNA binding fluorescent dye (SYBR Green) to detect parasite DNA following cell lysis. Because mature erythrocytes lack DNA, only Plasmodium-derived DNA is detected.
# NCGC Assay Protocol Summary: The SYBR Green viability assay was adapted from a method described previously (Plouffe et al., 2008). For screening 3 ul culture medium was dispensed into 1536 well black clear bottom plates (Aurora Biotechnologies) using a Multidrop Combi (Thermo Fisher Scientific Inc.), 23 nL compounds in DMSO were added by a pin tool (Kalypsys), and 5 ul of erythrocytes infected with P. falciparum (0.3% parasitemia, 2.5% hematocrit final concentration) were added. The plates were incubated at 37 C in a humidified incubator in 5% CO2 for 72 h, and 2 ul lysis buffer (20 mM Tris HCl, 10 mM EDTA, 0.16% saponin, 1.6% triton X, 10X SYBR Green I supplied as 10,000X […] by Invitrogen) was added to each well. The plates were mixed for 25 sec with gentle shaking and incubated overnight at room temperature in the dark. The following morning, fluorescence intensity at 485(14) nm excitation and 535(25) nm emission wavelengths was measured on an EnVision (Perkin Elmer) plate reader. Plate reads were normalized relative to the control inhibitor (0.29 uM artemisinin) and vehicle (DMSO) wells present on each plate and then corrected by an algorithm using vehicle-only control plates at the beginning and end of the compound plate stack.
# Potency is the fitted concentration of half-maximal effect.
row,Compound,Potency
1,COc1cc(N)c(Cl)cc1C(=O)N[C@@H]1CN2CCC1CC2,inactive
2,CC(C)(O)C1C2OC(=O)C1[C@]1(O)C[C@H]3O[C@]34C(=O)O[C@H]2[C@]14C (stereo not given in full) (tested in a mixture with another compound),inactive
3,C[N+]1([O-])[C@@H]2CC(OC(=O)[C@@H](CO)c3ccccc3)C[C@@H]1[C@H]1O[C@H]12 (stereo not given in full),inactive
4,C[C@H](NC(C)(C)C)C(=O)c1cccc(Cl)c1,inactive
5,CN(C)[C@@H]1C(=O)C(C(N)=O)=C(O)[C@]2(O)C(=O)C3=C(O)c4c(O)ccc(Cl)c4[C@](C)(O)[C@H]3C[C@@H]12,inactive
6,C[C@]12CC[C@H](OS(=O)(=O)O)CC1=CCC1C2CC[C@]2(C)C(=O)CC[C@@H]12 (stereo not given in full),inactive
7,CC(C)c1c(CN(C)[C@@H](C)Cc2ccccc2)n(C)n(-c2ccccc2)c1=O,inactive
8,[Hg+][c]1ccccc1,inactive
9,CN(C)C(=O)Oc1cc(OC(=O)N(C)C)cc([C@@H](O)CNC(C)(C)C)c1,inactive
10,CNC[C@H](O)c1ccc(O)cc1,inactive
11,CO[C@@H](COC(N)=O)C1=C(N2CC2)C(=O)C(C)=C(N2CC2)C1=O,0.794 µM (active)
12,CCC(C)C1O[C@]2(C=CC1C)CC1CC(C/C=C(\C)[C@H](OC3CC(OC)C(O[C@H]4CC(OC)[C@@H](O)C(C)O4)C(C)O3)[C@@H](C)/C=C/C=C3\COC4C(O)C(C)=C[C@H](C(=O)O1)[C@@]34O)O2 (stereo not given in full),11.2 µM (active)
13,CNC(C)[C@@H](O)c1ccccc1 (stereo not given in full),inactive
14,C[C@]12CC[C@H](O)C[C@H]1CCC1C2CC[C@]2(C)[C@@H](c3ccc(=O)oc3)C[C@H]3O[C@]132 (stereo not given in full),inactive
15,CC[C@@]1(c2ccc(N)cc2)CCC(=O)NC1=O,inactive
16,CC(=O)OC1C[C@H](O[C@@H]2C(O)C[C@H](O[C@@H]3C(O)C[C@@H](OC4CC[C@]5(C)C(CCC6C5CC(O)[C@@]5(C)C(C7=CC(=O)OC7)CC[C@@]65O)C4)OC3C)OC2C)O[C@H](C)[C@H]1O[C@H]1OC(CO)C(O)C(O)C1O (stereo not given in full),inactive
17,O=C1C=C2C=CC3C[C@@]2(O1)C1CCCCN31 (stereo not given in full),12.6 µM (active)
18,C[C@]12CC[C@H]3[C@@H](CCC4=CC(=O)CC[C@@]43C)[C@@H]1CC[C@@H]2O,inactive
19,ClC1=C(Cl)C2(Cl)C3C4CC(C5OC45)C3C1(Cl)C2(Cl)Cl (stereo not given),inactive
20,COc1cc2c(cc1OC)[C@@]13CCN4CC5=CCOC6CC(=O)N2C1[C@H]6[C@@H]5C[C@@H]43 (stereo not given in full),inactive

row,Compound,Potency
1,CCNC[C@H](O)c1cccc(O)c1,inactive
2,C#CCN(C)[C@@H](C)Cc1ccccc1,inactive
3,C[C@H](N)[C@@H](O)c1ccccc1,inactive
4,C[N+]1(C)[C@@H]2CC[C@H]1CC(OC(=O)[C@@H](CO)c1ccccc1)C2 (stereo not given in full),inactive
5,CNC(C)[C@@H](O)c1ccc(O)cc1 (stereo not given in full),inactive
6,O=c1ccc2cc(O[C@H]3O[C@@H](CO)[C@@H](O)[C@@H](O)[C@@H]3O)c(O)cc2o1,inactive
7,C[C@H]1CN(C2CCC(C#N)(c3ccc(F)cc3)CC2)CC[C@@]1(C(=O)O)c1ccccc1 (stereo not given in full),inactive
8,CN[C@@H](C)[C@H]1CC[C@@H](N)[C@@H](O[C@@H]2[C@@H](O)[C@@H](O[C@H]3OC[C@@](C)(O)[C@@H](NC)[C@@H]3O)[C@H](N)C[C@@H]2N)O1 (tested in a mixture with another compound),inactive
9,C[N+]1([O-])[C@@H]2CC[C@H]1CC(OC(=O)[C@@H](CO)c1ccccc1)C2 (stereo not given in full),inactive
10,C[C@]12CC[C@H](O)CC1=CCC1C2CC[C@]2(C)C(=O)CC[C@@H]12 (stereo not given in full),inactive
11,CC(C)N(CC[C@@](C(N)=O)(c1ccccc1)c1ccccn1)C(C)C,inactive
12,N[C@H]1C[C@H]1c1ccccc1,inactive
13,C[C@@]12CC[C@H]3[C@@H](CC[C@@H]4C[C@H]5S[C@H]5C[C@]43C)[C@H]1CC[C@H]2O,inactive
14,Oc1ccc2c3c1O[C@H]1[C@@H](O)CC[C@@]4(O)C(C2)N(CC2CCC2)CCC314 (stereo not given in full),inactive
15,CCN[C@]1(c2cccs2)CCCCC1=O,inactive
16,C[C@@]12CCC(=O)C=C1C=C[C@H]1[C@H]3CC[C@](O)(CCC(=O)O)[C@]3(C)CC[C@@H]12,inactive
17,NCC[C@H](O)C(=O)N[C@H]1C[C@@H](N)[C@@H](O[C@H]2O[C@@H](CN)[C@@H](O)[C@@H](O)[C@@H]2N)[C@@H](O[C@H]2O[C@@H](CO)[C@@H](O)[C@@H]2O)[C@@H]1O,inactive
18,CNc1ccc(C(=O)CC(O)CCC(C)C2OC(=O)CC(O)CC(=O)CC(O)CC(O)CC(O)CC(O)CC3(O)CC(O)C(C(=O)OC)C(CC(O[C@@H]4OC(C)C(O)C(N)C4O)/C=C/C=C/C=C/C=C/C=C/C=C/C=C/C2C)O3)cc1 (stereo not given in full),inactive
19,C[C@@H]1O[C@H](O[C@@H]2C=C3CC[C@H]4[C@@H](CC[C@]5(C)[C@@H](c6ccc(=O)oc6)CC[C@]45O)[C@@]3(C)CC2)[C@@H](O)[C@H](O)[C@@H]1O,inactive
20,O=[As]O[As]=O (stereo not given),12.6 µM (active)
